Screens as filed in PubChem BioAssay.
CHO-K1 Ca antag = nonselective inhibitor or artifact in parental CHO-K1 cells | ATP-induced calcium, Fluo-8 fluorescence | inhibition, % at 3 µM | 360,000 compounds, 0.6% hits;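 active means inhibition above a per-plate cutoff, the plate's mean sample inhibition plus 3 SD, cut at about 24% in these data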;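 further: 0% = DMSO plus EC80 ATP and 100% = DMSO alone without ATP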
M4 antag = blocks acetylcholine activation of human M4 receptor. 360,000 compounds, 0.73% hits. CHO-hM4 cells, ACh EC80, Fluo-8 calcium fluorescence. P08173. inhibition, % at 3 µM;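 active means inhibition above its plate's cutoff, the mean inhibition of sample wells plus 3 SD, cut at about 27% in these data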;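 further: 0% = acetylcholine EC80 with DMSO and 100% = DMSO without agonist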
Target sequence (P08173 whole entry, looked up): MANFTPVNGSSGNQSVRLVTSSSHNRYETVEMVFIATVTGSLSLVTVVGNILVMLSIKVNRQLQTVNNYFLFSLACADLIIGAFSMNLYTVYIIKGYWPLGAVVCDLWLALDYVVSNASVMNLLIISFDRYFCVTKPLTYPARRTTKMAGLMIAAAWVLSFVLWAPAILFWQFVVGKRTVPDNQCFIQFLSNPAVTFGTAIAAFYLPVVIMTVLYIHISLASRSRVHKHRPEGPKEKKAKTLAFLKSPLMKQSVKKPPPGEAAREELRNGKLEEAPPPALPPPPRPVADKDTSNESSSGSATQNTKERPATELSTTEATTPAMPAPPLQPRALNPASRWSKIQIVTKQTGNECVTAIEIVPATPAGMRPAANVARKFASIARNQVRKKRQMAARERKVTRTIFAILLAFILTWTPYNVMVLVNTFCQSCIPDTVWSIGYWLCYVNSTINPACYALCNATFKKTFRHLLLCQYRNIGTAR
M4 PAM = CHRM4 positive allosteric modulation; P08173; CHO-K1 hM4/Gqi5, Fluo-8 calcium fluorescence, ACh EC20; 0% = ACh EC20, 100% = maximal ACh; activation, % at 3 µM; 360,000 compounds, 0.4% hits; AID 624126;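 active means activation above its plate's cutoff, the mean activation of sample wells plus 3 SD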
CHO-K1 Ca ag = counter-screen for M1 agonists: effect in parental CHO-K1 cells; Fluo-8 calcium fluorescence; scaled to maximal ATP response, vehicle zero; activation, % at 3 µM; 360,000 compounds, 0.48% hits; AID 602248; in the data active means activation above about 15%;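 further: untransfected CHO-K1 host cells lacking M1 receptor as counterscreen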
CHRM4 agonist = CHRM4 agonism in calcium assay | P08173 | CHO-K1 hM4/Gqi5, Fluo-8 calcium fluorescence; vehicle 0%, full acetylcholine response 100% | activation, % at 3 µM | 360,000 compounds, 0.14% hits | AID 624127;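 active means activation above the run mean over all test wells plus 3 SD, cut at about 32% in these data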;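 further: peak over basal fluorescence ratio per well then scaled between controls; 0% = DMSO wells and 100% = acetylcholine at EC100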
M1 PAM parental = nonselective activator or artifact in parental CHO-K1 calcium assay. ATP EC20, Fluo-8 calcium fluorescence; 0% at ATP EC20, 100% at ATP max. 360,000 compounds, 0.02% hits. activation, % at 3 µM. AID 602247;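 active means activation above the run cutoff, the mean activation of all test compounds plus 3 SD, cut at about 40% in these data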;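 further: peak over basal fluorescence ratio in a 140 s read after ATP addition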
Numbers without * were called inactive; . = no result shown. In the library only some 2% were active in any assay of this set; here they are far more common.

SMILES	CHO-K1 Ca antag	M4 antag	M4 PAM	CHO-K1 Ca ag	CHRM4 agonist	M1 PAM parental
Cc1cc2cc(CNC(=O)c3ccc(S(=O)(=O)N(C)C)cc3)ccc2n1C	22	-3	-7	1	2	-12
CC(C(=O)Nc1cccc([N+](=O)[O-])c1)[n+]1ccccc1 (centres undefined)	-2	-7	5	1	1	6
CCOC(=O)C1CCCN(C2=NC(=O)/C(=C/c3ccc(N(C)C)cc3)S2)C1 (centres undefined)	-6	-5	-9	7	41*	1
COCCN(C(=O)COC(=O)C12CC3CC(CC(Cl)(C3)C1)C2)c1c(N)n(Cc2ccccc2)c(=O)[nH]c1=O	1	-15	27*	0	2	7
CCN(CC)c1ccc(/C=C2/C(=O)c3ccc(C(=O)O)cc3C2=O)cc1	56*	33*	-12	62*	20	-10
COCCNC(=O)CSc1nc(N)c(NC(=O)c2ccccc2F)c(=O)[nH]1	24*	3	5	0	1	-15
CN(C)CC/C=C1\c2ccccc2COc2ccccc21	.	67*	-18	.	2	.
CCn1c(C(=O)O)c(CC(=O)Nc2ccccc2OC)c2ccccc21	5	-5	0	0	0	14
CNC(=O)c1ccc(NC(=O)CC2SC(N3CCCC3)=NC2=O)cc1 (centres undefined)	-24	-2	22*	0	2	13
COc1ccc(C)cc1NC(=O)Nc1ccc(C(=O)N2CCCC2)cc1	-8	2	8	0	-1	16
COc1ccc(OC)c(S(=O)(=O)Nc2ccccc2C(=O)N2CCCCC2)c1	1	-8	5	1	1	1
Cc1ccc(NC(=O)C(C)OC(=O)Cc2c[nH]c3ccccc23)cc1 (centres undefined)	-10	-12	24*	0	2	9
O=C1/C(=C\c2cc(Cl)c(O)c(Cl)c2)SC(=S)N1Cc1ccccc1	22	9	-20	16*	32	-9
CCN(CC)CCCCN1c2ccccc2Sc2ccccc21	-3	73*	-17	13	10	-7
COc1ccc(NC(=O)c2c3c(nc4ccccc24)CCC3)cc1S(=O)(=O)N1CCOCC1	6	-7	5	0	3	-10
Cc1cccc[n+]1CC(=O)Nc1ccc([N+](=O)[O-])cc1Cl	10	15	-9	0	0	-5
O=C(/C(N=Nc1cccc([N+](=O)[O-])c1)=C(/O)c1ccc(Br)cc1)C(F)(F)F	21	37*	-16	10	17	-17
O=C1CCCN2N=C(SCC(=O)Nc3cccc(Cl)c3)SC2=N1	1	-6	-3	16*	17	-1
Nc1ccc(N=Nc2ccccc2)cc1[N+](=O)[O-]	-9	4	5	-1	0	14
NS(=O)(=O)c1ccc(NC(=O)Nc2ccc(Cl)cc2)cc1	28*	17	-19	1	4	-10
CCOc1ccc(S(=O)(=O)Nc2nc3ccccc3nc2Cl)cc1	-5	1	-2	1	1	-10
COc1cccc(C(O)c2nc(-c3cnn(C)c3)cs2)c1 (centres undefined)	6	9	1	1	3	-6
CCOC(=O)c1sc(-c2ccc(OC)cc2)cc1N	28*	0	-6	0	0	-6
COc1ccc(NS(=O)(=O)c2cccc(C(=O)OCC(=O)Nc3cc(C)on3)c2)cc1	2	9	8	1	5	0
CCC(=O)c1cn(CC(=O)Nc2ccccc2)c2ccccc12	25*	9	-1	0	1	-5
CC1(C)CC(C(CCN(Cc2ccccc2)C(=O)c2ccco2)c2ccc(F)cc2)CCO1 (centres undefined)	4	27*	-18	5	8	12
O=C(COC(=O)c1cn(-c2ccccc2)nc1-c1cccnc1)NC1CC1	-8	1	-3	0	2	-1
CS(=O)(=O)N1N=C(c2cccs2)CC1c1ccco1 (centres undefined)	-15	4	3	0	2	6
Cc1nn(C)c(C)c1N1C(=O)c2cccc3c(N)ccc(c23)C1=O	31*	28*	-32	63*	82*	-10
